# The sample as a whole holds a higher share of hits than the screen did.
# ST2 IL33 inh: inhibitors of human ST2 (IL1RL1) binding to IL-33, primary screen, biochemical, AlphaLISA; inhibition, % for hits at 17 µM; Interleukin-1 receptor-like 1 (Homo sapiens), Q01638; 2.3% of 78,000 active; AlphaLISA ST2-Fc/biotin-IL-33 interaction, 1 h; in the data active = inhibition above about 30%
# Target sequence (Q01638 whole entry, looked up): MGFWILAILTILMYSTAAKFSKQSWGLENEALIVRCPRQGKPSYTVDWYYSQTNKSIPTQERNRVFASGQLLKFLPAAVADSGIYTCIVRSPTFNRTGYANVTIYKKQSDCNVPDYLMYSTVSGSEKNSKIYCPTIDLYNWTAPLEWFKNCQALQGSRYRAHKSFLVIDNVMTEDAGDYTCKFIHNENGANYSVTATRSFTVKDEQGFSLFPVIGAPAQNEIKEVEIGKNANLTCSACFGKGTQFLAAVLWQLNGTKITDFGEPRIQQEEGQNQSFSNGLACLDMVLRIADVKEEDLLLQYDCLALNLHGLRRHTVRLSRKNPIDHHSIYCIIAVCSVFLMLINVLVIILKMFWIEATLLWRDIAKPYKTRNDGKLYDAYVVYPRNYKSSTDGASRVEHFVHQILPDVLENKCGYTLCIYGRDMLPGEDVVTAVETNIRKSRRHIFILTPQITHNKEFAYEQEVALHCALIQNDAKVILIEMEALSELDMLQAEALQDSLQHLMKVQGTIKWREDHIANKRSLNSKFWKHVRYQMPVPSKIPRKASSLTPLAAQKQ
# An asterisk follows results filed as active; i = inactive; ! = not confirmed by another sample.
SMILES,ST2 IL33 inh
CCOC(=O)c1ccc(Nc2ncnc3nc[nH]c23)cc1,30%*
CCN(c1ccc(C)c(C)c1)S(=O)(=O)c1cccc2cccnc12,i
Cc1nc2c(ccc3nc(NC(=O)c4ccccc4)sc32)s1,i
CCOC(=O)C(CC)Sc1nc2c(c(=O)n1-c1ccccc1)SCC2 (configuration not stated),i
COc1ccc2oc(=O)c(NC(=O)/C=C/c3ccc(Cl)cc3Cl)cc2c1,i
COc1ccc([N+](=O)[O-])cc1NC(=O)COc1ccc(C)cc1Br,i
Cc1nn(CCCC(=O)Nc2ccc([N+](=O)[O-])cc2Cl)c(C)c1[N+](=O)[O-],i
COc1ccc(O)c(C=Nc2c(C)n(C)n(-c3ccccc3)c2=O)c1,i
O=C(C1CC1)N1CCc2cc(S(=O)(=O)N3CCCCCC3)ccc21,i
Cc1ccc(S(=O)(=O)/C=C/C#N)cc1,i
COc1ccc(-n2c(=O)c3c(n4cnnc24)-c2ccccc2CC32CCCC2)cc1,i
COc1ccc(C(=O)N2CC[C@@H]3NC(=O)[C@H]4C[C@H](NC(=O)C5CCC5)CN4C(=O)[C@H]32)cc1,i
CCCS(=O)(=O)N1CCCC(C(=O)NC)C1 (configuration not stated),i
O=C(c1ccncn1)N1CCc2[nH]nc(-c3ccc(-c4ccccc4)cc3)c2C1,i
Nc1ccc(C(=O)Nc2ccc(-c3nc4ccc(NC(=O)c5ccc(N)cc5)cc4[nH]3)cc2)cc1,30%*
Cc1ccc(NS(=O)(=O)c2cccc3c2C(=O)c2ccccc2C3=O)c(C)c1,64%*
CN1CCN(c2nc3c(c(=O)n(C)c(=O)n3C)n2Cc2ccc(Cl)c(Cl)c2)CC1,i
CCOC(=O)c1c(NC(=O)c2cc(CC(C)C)on2)sc2c1CCCC2,i
CCOC(=O)C1C(=O)C=C(c2cccs2)CC1c1cccc(F)c1 (configuration not stated),47%*
Cc1cccc(-c2nnc(-c3nc(NCc4ccccc4C)c4ccccc4n3)o2)c1,i
CCCN(Cc1cccc([N+](=O)[O-])c1)CC1CC1,96%*
c1cc(-c2ccc3c(c2)OCO3)c2cc[nH]c2c1,i
COc1ccc(Cl)cc1NC(=O)C(NS(=O)(=O)c1cccs1)c1ccccc1 (configuration not stated),i
Cc1ccc2c(c1)c1c(n2C)C(C(N)=O)CCC1 (configuration not stated),32%*
C=CCOc1ccc(C(=O)N2CCOCC2)cc1,31%*
SMILES,ST2 IL33 inh
O=C(Cn1nc(-c2ccccc2)ccc1=O)NC1CCCC1,i
Cc1c(C2CC(=O)Nc3n[nH]c(C4CCC4)c32)c(=O)n(-c2ccccc2)n1C (configuration not stated),i
Cc1ccc(/C=C(/C#N)c2nc(-c3ccc(Br)cc3)cs2)o1,52%*
O=C(C1CCC(=O)N1C1CCCC1)N1CCOCC1 (configuration not stated),i
CCOC(=O)C(N)CSC1CC(=O)N(c2cccc(Cl)c2)C1=O (configuration not stated),i
COc1ccc(C(O)=C2C(=O)C(=O)N(CCCN3CCOCC3)C2c2cccs2)cc1OC (configuration not stated),i
CCc1ccc(NC(=O)N2CCC(n3c(C)nc4cccnc43)CC2)cc1,i
COc1cc(C=O)ccc1OCCOc1cc(Cl)ccc1Cl,i
Cn1ncc2c(NCc3n[nH]c4c3CCCCC4)nc(-c3cccnc3)nc21,i
CCCc1cc(NCc2ccco2)n2c(nc3ccccc32)c1C#N,i
Cc1ccc(NC(=O)CC(=O)NCCc2csc(C(C)C)n2)cc1,i
CC1=C(C(=O)Nc2ccccc2)C(c2cccc(Br)c2)n2nnnc2N1 (configuration not stated),i
C=CCn1c(SCCCC)nc(O)c(CC)c1=O,i
Cc1ccc(C2=NN(C(=O)CCC(=O)O)C(c3ccc(Br)cc3)C2)cc1 (configuration not stated),38%*!
Cc1ccccc1NC(=O)c1ccc(C(=O)Nc2ccccc2C)cc1,i
CCN(CC)c1ccc(N)c(C)c1,53%*
CC(=O)Nc1ccc(-c2ccc(=O)n3c2[C@@H]2C[C@@H](CN(C(=O)c4ccc(C#N)cc4)C2)C3)cc1,i
Cc1nc2c(sc3cc([N+](=O)[O-])cc(Sc4ccccc4)c32)c(=O)n1C,i
Cn1c(=O)c2c(nc(Oc3ccccc3)n2C)n(C)c1=O,i
O=[N+]([O-])c1cccc(-c2nc(N3CCOCC3)c3ccccc3n2)c1,i
O=C(CCCCCN1C(=O)c2ccccc2C1=O)Nc1cccc(C(F)(F)F)c1,i
CC(C)C1CN(C(=O)C(N)=O)CCCN1Cc1ccc(F)cc1 (configuration not stated),i
Cc1cccc(C(C(=O)NCCSc2n[nH]c(C)n2)N(C)C)c1 (configuration not stated),i
CCOC(=O)C1CCCN(S(=O)(=O)c2ccc3c(c2)c(=O)n(C)c(=O)n3C)C1 (configuration not stated),i
COc1ccccc1/C=C/C1=NC(=C\c2ccc(C)cc2)/C(=O)O1,38%*
SMILES,ST2 IL33 inh
O=C1/C(=C/c2ccccc2)CC/C1=C\c1ccccc1,33%*
CCc1cnc(C)nc1N1CCC(NS(C)(=O)=O)CC1,i
COc1ccccc1Nc1cc(C(F)(F)F)nc2c(OC)ccc(OC)c12,39%*
Cc1cccc(OCc2nnc(SCC(=O)Nc3ccc(C)c(C)c3)o2)c1,i
Cc1ccc(N2C(=O)C3C4CCC(C4)C3C2=O)cc1C (configuration not stated),i
c1ccc(COc2ccc(CN3CCN(c4ncccn4)CC3)cc2)cc1,i
CCN=Cc1c(C)[nH]n(-c2ccc(Cl)cc2)c1=O,i
COc1ccccc1-c1nnc(Nc2nc3ccc(F)cc3s2)o1,i
Cc1c(NC(=O)C(c2ccccc2)c2ccccc2)cccc1[N+](=O)[O-],44%*
CC(C)Cn1cc(C(=O)NC2CCCCC2)c2c3ccccc3n(C)c2c1=O,36%*
O=C(Nc1ccccc1C(=O)O)c1ccc2c(c1)C(=O)N(c1ccccn1)C2=O,i
CC(C)CN1C(=O)c2ccc(S(=O)(=O)c3ccc4c(c3)C(=O)N(CC(C)C)C4=O)cc2C1=O,i
COc1cc(OC)cc(C(=O)OCc2nc3ccccc3s2)c1,i
Clc1ccccc1CO/N=C1/CCCc2nonc21,i
O=C(Nc1nc(-c2cccs2)cs1)c1ccc(Br)cc1,i
Cn1c(=O)c2c(-c3ccccc3)n3ncccc3c2n(C)c1=O,i
O=[N+]([O-])c1ccc(-c2nnc(S)n2-c2ccccc2)cc1,i
COc1ccc(-c2noc([C@@H]3C[C@@H](O)CN3Cc3ccc([N+](=O)[O-])cc3)n2)cc1,i
O=c1c2cnn(-c3ccc(Cl)cc3)c2ncn1Cc1ccc(Cl)cc1,i
CCOc1ccc(NC(=O)NCCc2nc3cccnc3n2Cc2ccc(C)cc2)cc1,i
O=C(NCc1ccccc1)N1Cc2[nH]cnc2C[C@H]1c1nc(-c2ccc3c(c2)OCO3)no1,i
CCCc1ncn(Cc2nc(-c3sccc3C)oc2C)n1,i
COc1ccc(C2=N/C(=C\c3cccc(OC)c3OC)C(=O)O2)cc1[N+](=O)[O-],i
CCn1cc(SCC(=O)Nc2nccs2)c2ccccc21,i
NC(=O)c1ccccc1,i
